The text below walks through data of PubChem BioAssay AID1012 (Sanford-Burnham Center for Chemical Genomics, 2008).

SMILES strings stand for the structures. Out of some 200,000 compounds screened, about 520 (0.26%) were called active. Only a selection was taken, and actives are over-represented in it overall. Unmarked numbers belong to inactive results.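 Rule for the calls: active = tissue-nonspecific alkaline phosphatase inhibition above about 50% at 20 µM in the single-dose screen (limit read from the data); inactive = the rest.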

Alkaline phosphatase, tissue-nonspecific isozyme (Homo sapiens), sequence (P05186 whole entry, looked up): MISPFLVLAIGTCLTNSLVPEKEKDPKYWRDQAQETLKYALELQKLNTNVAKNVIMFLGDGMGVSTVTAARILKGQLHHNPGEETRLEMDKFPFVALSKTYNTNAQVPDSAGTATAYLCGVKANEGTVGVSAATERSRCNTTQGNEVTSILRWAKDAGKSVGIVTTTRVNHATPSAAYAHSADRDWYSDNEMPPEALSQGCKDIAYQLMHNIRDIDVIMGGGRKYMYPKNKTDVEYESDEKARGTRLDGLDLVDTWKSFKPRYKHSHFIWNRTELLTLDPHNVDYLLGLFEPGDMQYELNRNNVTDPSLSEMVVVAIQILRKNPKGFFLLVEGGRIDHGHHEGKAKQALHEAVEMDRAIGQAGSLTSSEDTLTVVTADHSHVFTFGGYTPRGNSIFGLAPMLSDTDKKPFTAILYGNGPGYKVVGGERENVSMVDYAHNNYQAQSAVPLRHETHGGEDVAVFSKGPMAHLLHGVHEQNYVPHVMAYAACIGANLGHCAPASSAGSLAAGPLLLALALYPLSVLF

The assay addresses Alkaline phosphatase, tissue-nonspecific isozyme (Homo sapiens) (UniProt P05186). The experiment in a line: blockers of alkaline phosphatase TNAP activity – biochemical, luminescent, no phosphate acceptor, uHTS, primary screen (AID 1012).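 Note: 0% = DMSO negative control and 100% = EDTA positive control.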 The note with it: purified TNAP, CDP-star luminescence, 30 min; at 20 µM; stronger effect = higher value.
Turning to `COc1ccc(N2C(=O)C(O)C2c2ccc(C)cc2)cc1` (stereo not drawn), the inhibition (as a rule, the relative decrease from the control value, in per cent) was -8.2%.

Regarding `CC(NC(=O)C(=O)NN=C1CCC(C(C)(C)C)CC1)c1ccccc1` (stereo not drawn), the inhibition was -15%.

For `COc1ccc(Cl)cc1NC(=O)[C@@H]1CCCN1C(=O)c1cccs1`, the inhibition was -0.4%.

`Cc1ccc(S(=O)(=O)N2CCN(C(=O)c3cccs3)CC2)cc1`: the inhibition was -7.6%.

For `CC(C)Cc1nn2c(=O)cc(O)nc2s1`, the inhibition was -13.8%.

In the case of `S=c1[nH]nc(-c2cccs2)n1/N=C/c1cccs1`, the inhibition was 36.2%.

In the case of `S=c1[nH]nc(-c2ccco2)n1/N=C/c1ccc(Br)s1`, the inhibition is 58.4% (active).

Take `NS(=O)(=O)c1ccc(NC(=S)NC(=O)c2cccc(Br)c2)cc1`: the inhibition is 57.3% (active).

Turning to `C/C(CC(=O)N1CCN(C=O)CC1)=N\NC(=O)c1ccc(Br)cc1`, the inhibition is 0.3%.

For `CCOc1ccc(C(=O)NC2CCN(CC(=O)NCc3cccs3)CC2)cc1`, the inhibition was -4.7%.

Turning to `COc1ccccc1-c1nc(SC)n[nH]1`, the inhibition is 63.7% (active).

As for `CCOc1ccccc1N1CCN(C(=O)COc2ccc3c(C)cc(=O)oc3c2)CC1`, the inhibition is -11%.

For the molecule `COc1ccccc1Cn1c(C)nnc1-c1cnn(C)c1N`, the inhibition is -14%.

Consider `CC(C)(C)C1CCC(=NNC(=O)c2cc(-c3ccccc3)n[nH]2)CC1` (stereo not drawn), for which the inhibition was 62.6% (active).

`COc1ccccc1NC(=O)C1=C(C)Nc2nc3ccccc3n2C1c1cccs1` (stereo not drawn): the inhibition is -6.2%.

For `O=C(Cc1c[nH]c2ccccc12)N/N=C/c1cccc(F)c1`, the inhibition is -1%.

For `CCCCN(C)c1ccc([N+](=O)[O-])cc1`, the inhibition is 13.3%.

In the case of `O=C(Cn1c2[n+](c3ccc(C(F)(F)F)cc31)CCCCC2)Nc1c(F)cccc1F`, the inhibition was -6.3%.

On to `CCC(C)NC(=O)CSC1=Nc2ccccc2C2=NC(CCC(=O)NCc3ccco3)C(=O)N12` (stereo not drawn), for which the inhibition was -11%.

Turning to `CCCCC(CC(C)O)c1n[nH]c(=S)n1-c1ccccc1` (stereo not drawn), the inhibition was -23.2%.

With `CCN(CCn1cccn1)Cc1cn[nH]c1-c1ccc(OC)cc1F`, the inhibition was 58.9% (active).

On to `Cc1ccccc1OCCOc1ccc([N+](=O)[O-])cc1/C=N/n1cnnc1`, for which the inhibition was -2.8%.

Consider `S=c1[nH]nc2c3c4c(sc3ncn12)CCCC4`, for which the inhibition is 58% (active).

In the case of `O=C(CSC1=Nc2ccccc2C2=NC(CC(=O)NCc3ccco3)C(=O)N12)NCc1ccco1` (stereo not drawn), the inhibition was -27.8%.

On to `CCOC(=O)C1(CCOC)CCN(Cc2ccc(C(=O)OC)cc2)CC1`, for which the inhibition is -7%.

In the case of `O=C(CO/N=C/c1ccc(OC(F)F)cc1)NCc1ccc(F)cc1`, the inhibition was 2.4%.

Consider `Cc1ccccc1NC(=O)c1nn(-c2ccc(F)c(F)c2)ccc1=O`, for which the inhibition is -8.3%.

`COc1cccc(N(C(=O)C2COc3ccccc3O2)C(C(=O)NC2CCCCC2)c2ccc(O)cc2)c1` (stereo not drawn): the inhibition is 0.9%.

With `COc1ccc(C/C(N)=N/OC(=O)c2ccco2)cc1OC`, the inhibition was -7.5%.

`CCn1c(SCc2ccccc2)nc2c(c1=O)SCC2`: the inhibition was -14%.

`Cc1ccc(S(=O)(=O)N2CCC(C(=O)N[C@@H](C)C(=O)NCc3ccco3)CC2)cc1`: the inhibition is -10%.

On to `CCCC(=O)Nc1nnc(-c2ccccc2)o1`, for which the inhibition is -7.1%.

With `O=C(Cc1ccccc1)Nc1cccc(C(=O)N/N=C/c2ccco2)c1`, the inhibition is -4.3%.

For the molecule `CCCC(c1nnnn1C(C)(C)C)N1CCN(Cc2ccccc2)CC1` (stereo not drawn), the inhibition was -1.2%.

Take `CCOC(=O)NC(=O)C(=CNc1cccc(OC)c1)C(=O)NC(=O)OCC`: the inhibition is -10.1%.

As to `CCOc1ccc(/C=N/OCC(=O)NCc2cccs2)cc1`, the inhibition was 2.3%.

As to `COc1ccc(N2C(=O)CC(Sc3n[nH]c(-c4ccc(C)cc4)n3)C2=O)cc1` (stereo not drawn), the inhibition is 43.8%.

Consider `Cc1ccnc2nc(C(=O)Nc3nnc(-c4ccccc4)o3)nn12`, for which the inhibition was 52.3% (active).

Turning to `COC(=O)C1=CN(Cc2ccc(OC)c(OC)c2)C=C(C(=O)OC)C1c1cccs1`, the inhibition was -7.4%.

Regarding `CS(=O)(=O)n1nc(-c2ccccc2)nc1NCc1ccco1`, the inhibition is -1.5%.

For the molecule `CC1CCN(CC(=O)c2c[nH]c3ccccc23)CC1`, the inhibition was -9.1%.

Consider `Cc1ccc(CN2CCN(Cc3cn(C)nc3-c3ccccc3)CC2CCO)o1` (stereo not drawn), for which the inhibition was -8.9%.

With `COc1ccc(-c2cc(C3CCN(c4ncccc4[N+](=O)[O-])CC3)[nH]n2)cc1`, the inhibition was 59.7% (active).

Turning to `CCN(c1ccccc1)S(=O)(=O)c1ccc2[nH]c(=O)[nH]c2c1`, the inhibition is 64.9% (active).

Take `CC(C)(C)C1CCC(=NNC(=O)c2ccc(Br)o2)CC1` (stereo not drawn): the inhibition is 4.2%.

For the molecule `COc1ccccc1Oc1nc(-c2cccnc2)nc2ccccc12`, the inhibition was -4.1%.

Consider `CCOC(=O)C1=C(C)Nc2nc3ccccc3n2C1c1cccs1` (stereo not drawn), for which the inhibition was 57.2% (active).

With `COc1nc(N(C)C)nc(N2CC(=O)N(CCNS(=O)(=O)c3ccc(C)cc3)C2=N)n1`, the inhibition was -3.4%.

With `COCCNC(=O)NC(=O)COC(=O)C1(c2ccc(Cl)cc2)CC1`, the inhibition is -9.9%.

Take `COc1ccc(NC(=O)COC(=O)c2ccncc2)c(OC)c1`: the inhibition was -9.8%.

Consider `CC(=O)Nc1ccc(C(=O)CSc2nc3ccc(C)cc3[nH]2)cc1`, for which the inhibition is -33.5%.

Consider `CCCCNC(=O)N1CCN(S(C)(=O)=O)CC1`, for which the inhibition is -6.4%.

`CN(C)CCCN1C(=O)CSC1c1ccc([N+](=O)[O-])cc1` (stereo not drawn): the inhibition is -4.5%.

Consider `COc1cc2c3c(c1)/C(=C1/SC(=S)NC1=O)C(=O)N3C(C)(C)C=C2C`, for which the inhibition is 21.4%.

Regarding `Cc1[nH][nH]c(=O)c1C(c1ccc2c(c1)OCO2)c1c(C)[nH][nH]c1=O`, the inhibition was 45.5%.

Turning to `COCC(=O)Nc1cc(C(=O)OC)cc(C(=O)OC)c1`, the inhibition was -4.5%.

Turning to `CC1CN(/C=C/C(=O)C(F)(F)F)CC(C)O1` (stereo not drawn), the inhibition is -8.2%.

Take `COc1ccc(C2=NN(c3ccccc3)C(c3cccs3)C2)cc1` (stereo not drawn): the inhibition is -20.3%.

In the case of `COc1cc(CNc2ncn[nH]2)ccc1OCc1ccccc1C`, the inhibition was -67%.

`CCN(c1ccccc1)S(=O)(=O)c1cccc(C(=O)O)c1`: the inhibition is -2.9%.

Turning to `NS(=O)(=O)c1ccc(NC(=S)NC(=O)c2cccnc2)cc1`, the inhibition is -3.6%.

With `COc1ccc(Cn2c(-c3ccc(Cl)cc3)c[n+]3ccccc23)cc1`, the inhibition was -2.5%.

Consider `COc1ccccc1C1=Nc2cccc3cccc(c23)N1`, for which the inhibition was -4.6%.

As for `N=c1c2c3c(sc2ncn1N)CCCC3`, the inhibition was -4.9%.

Take `CC1Cc2ccccc2N1C(=O)CSc1nnc(-c2ccc(S(=O)(=O)N3CCCC3)cc2)n1C` (stereo not drawn): the inhibition was -5.8%.

Take `O=S(=O)(NCCc1ccncc1)c1ccccc1`: the inhibition was -12%.

With `N/C(=N\OC(=O)c1ccc2c(c1)OCO2)c1ccc(Br)cc1`, the inhibition is -7%.

For `Cc1noc(/C=C/N(C)C)c1S(=O)(=O)N1CCCC(C(=O)NCc2ccco2)C1` (stereo not drawn), the inhibition is -12%.

As for `Cc1c(CCOC(=O)CC23CC4CC(CC(C)(C4)C2)C3)sc[n+]1Cc1ccc([N+](=O)[O-])cc1`, the inhibition was -6.1%.

Consider `CC(C)(C)C(=O)N1CCC[C@@]1(CO)C(=O)O`, for which the inhibition is -10.8%.

`CCCc1[nH]nc2c1C(C1CC=CCC1)C(C#N)=C(N)O2` (stereo not drawn): the inhibition is 50.5% (active).

Take `COc1ccc(-c2[nH]ncc2CN(C)Cc2cccnc2)c(F)c1`: the inhibition is 64.9% (active).

With `Cc1cccc(NC(=S)NCCc2ccc(F)cc2)c1C`, the inhibition is -8.2%.

Turning to `CC(C)NC(=O)NCCCCCCS(C)=O` (stereo not drawn), the inhibition is -6.1%.

For `CN(Cc1cc2cc(F)ccc2[nH]1)Cc1nc(-c2cnccn2)no1`, the inhibition is -8.7%.

In the case of `CCCc1nc(SCC(=O)Nc2ccc(S(=O)(=O)N(C)C)cc2)c2ccccc2n1`, the inhibition was 17.6%.

As for `O=C(COC(=O)/C=C/c1cn(-c2ccccc2)nc1-c1cccnc1)Nc1ccc(Cl)cc1Cl`, the inhibition is -8.8%.

As to `CC(O)CNCCOc1cccc(Oc2ccccc2)c1` (stereo not drawn), the inhibition is -10.9%.

Consider `O=C(CSc1nnc(-c2ccncc2)n1-c1ccc(Cl)cc1)Nc1ccc(C(=O)O)cc1`, for which the inhibition was 0.2%.

Take `COC(=O)/C(=C1\Oc2ccc(C(C)(C)C)cc2S1)C(F)(F)F`: the inhibition was 0.6%.

In the case of `CCN1CCN(C(=O)c2ccc(CN(c3ccc(C)c(C)c3)S(C)(=O)=O)cc2)CC1`, the inhibition is -5.1%.

As for `Cc1ccc(/C=N\n2c(-c3ccccc3)n[nH]c2=S)s1`, the inhibition was 29%.

For the molecule `CCOC(=O)c1c(NC(=O)C2CCN(S(=O)(=O)c3ccc(Cl)cc3)CC2)sc2c1CCCC2`, the inhibition was -6%.

In the case of `O=C(/C=C/c1ccc(F)cc1)Nc1cccc(S(=O)(=O)Nc2cccc(C(F)(F)F)c2)c1`, the inhibition was -9.4%.

For the molecule `C/C(CC(=O)Nc1ccc(Cl)cc1)=N\NC(=O)C(=O)NCCO`, the inhibition was -12.4%.

As to `Cc1c(CCO)sc[n+]1CC(=O)OC12CC3CC(CC(C3)C1)C2`, the inhibition is 55.5% (active).

For `Cc1ccc(NC(=O)CN2CCCCC2)c2c1CC(C)(C)O2`, the inhibition was -3%.

For `CCCN(CC1COc2ccccc2O1)C(=S)Nc1ccc(C)cc1` (stereo not drawn), the inhibition was -16%.

Turning to `COc1ccc(OC)c(S(=O)(=O)Nc2cccc(-c3ccc4nncn4n3)c2)c1`, the inhibition was -5.3%.

With `Cc1ccnc(NC(=O)c2ccc(Cl)c([N+](=O)[O-])c2)c1`, the inhibition is -11.1%.

In the case of `COc1ccc(Cc2n[nH]c(=S)n2NC(=O)Nc2ccc(C)cc2)cc1`, the inhibition was -16.9%.

On to `O=C(Nc1ccc(N2CCOCC2)cc1)c1ccc(-c2ccccc2[N+](=O)[O-])o1`, for which the inhibition is 8.7%.

With `CC(=O)NC(=S)NNC(=O)c1ccc(Br)cc1`, the inhibition is -155%.
